{"source": "PubChem BioAssay (NCATS)", "note": "Records with an inconclusive call do not appear. A call without a number means that no potency is given here. Activity calls are given as the source filed them. Calls come from the whole dose curve; as a rule, active = well fitted curve in the direction sought with a large enough effect; inconclusive = small, poorly fitted or top-dose-only effect, or another doubt; inactive = no such curve, though single readings can be large; an effect the other way counts as inactive or inconclusive."}
{"molecular_target": "Aldehyde dehydrogenase, mitochondrial (Homo sapiens) (UniProt P05091)", "test": "qHTS for Inhibitors of the Aldehyde Dehydrogenase Family (ALDH2) Primary screen (AID 2061308); note: nearly all actives have a fitted effect of over 55% in size", "settings": "ALDH2 enzyme inhibition qHTS, 1536-well; series mostly up to 56 µM"}
{"compound": "Cn1nnnc1Sc1ncnc2scc(-c3ccccc3Br)c12", "Potency": "inactive"}
{"compound": "Cc1nc(CSc2ncnc3ccc(-c4ccc5c(c4)OCO5)cc23)cs1", "Potency": "inactive"}
{"compound": "O=C(c1ccccc1O)N(Cc1cccs1)Cc1cccs1", "Potency": "inactive"}
{"compound": "N#Cc1nc(-c2cccc3ccccc23)oc1NC1CNC1", "Potency": "inactive"}
{"compound": "COc1ccccc1OCCN1CC(COc2cccc3[nH]c4ccccc4c23)OCC1=O", "note": "(stereo not given)", "Potency": "inactive"}
{"compound": "FC(F)(F)c1cccc(N2CCN(C(=S)Nc3ccccn3)CC2)c1", "Potency": "inactive"}
{"compound": "Cc1ccc(NC(=O)c2cnn3c(C)cc(C)nc23)cc1", "Potency": "inactive"}
{"compound": "CC1(C)CCC(C)(C)c2cc([S+](=O)([O-])N3CCN([S+](=O)([O-])c4c(F)cccc4F)CC3)ccc21", "Potency": "inactive"}
{"compound": "COc1cc(-c2ccc3ncnc(NCc4ccc(C)o4)c3c2)cc(OC)c1OC", "Potency": "inactive"}
{"compound": "O=C1CCc2cc(S(=O)(=O)Nc3ccccc3Cl)ccc2N1", "Potency": "inactive"}
{"compound": "O=C(Nc1nnc(-c2ccco2)o1)c1ccc(Cl)cc1", "Potency": "inactive"}
{"compound": "Cc1cnc(-c2ccccc2C(C)C)nc1NCc1ccc(-c2cccnc2)cc1", "Potency": "inactive"}
{"compound": "O=c1[nH]c(CCl)nc2sc3c(c12)CCC3", "Potency": "inactive"}
{"compound": "Cc1ccc(S(=O)(=O)Nc2cccc3ccc(C)nc23)cc1", "Potency": "inactive"}
{"compound": "COC(=O)c1cc2c(s1)c1cnn(Cc3ccccc3F)c(=O)c1n2C", "Potency": "inactive"}
{"compound": "Cc1noc(C)c1-c1ccc2ncnc(NCc3ccccc3F)c2c1", "Potency": "inactive"}
{"compound": "Cc1cc(NS(=O)(=O)Cc2ccc(NC(=O)Cc3ccc(Cl)c(Cl)c3)cc2)no1", "Potency": "inactive"}
{"compound": "CC1=C(C(=O)N(C)C)C(c2ccccc2Br)N=C(Nc2nc3ccccc3o2)N1", "note": "(stereo not given)", "Potency": "inactive"}
{"compound": "Cc1cc2c(s1)c1cnn(Cc3ccc(F)c(C)c3)c(=O)c1n2C", "Potency": "inactive"}
{"compound": "O=C1CCCC2=C1C(c1[nH]ncc1Cl)N=C(c1nc3ccccc3o1)N2", "note": "(stereo not given)", "Potency": "inactive"}
{"compound": "O=[S+]([O-])(Nc1ccc(-c2nc3ccccc3[nH]2)cc1)c1ccc2c(c1)CCO2", "Potency": "inactive"}
{"compound": "CC(=O)Nc1oc(-c2cccc3ccccc23)nc1C#N", "Potency": "inactive"}
{"compound": "Cc1cccc(NC(=O)CN2CCC(c3ccccn3)CC2)c1", "Potency": "inactive"}
{"compound": "Cc1ccc(NS(=O)(=O)c2cc3c(cc2/C=C/c2ccccc2)NC(=O)CO3)cc1C", "Potency": "inactive"}
{"compound": "Cc1ccccc1N(C)C1=N[S+](=O)([O-])c2ccccc21", "Potency": "inactive"}
{"compound": "Cc1cc(C)nc(NC(=S)N2CCN(c3ccc(C(F)(F)F)cc3Cl)CC2)c1", "Potency": "inactive"}
{"compound": "NC(=O)c1ccccc1C[C@H](C(=O)O)N1C(=O)c2ccc(C(=O)O)cc2C1=O", "Potency": "inactive"}
{"compound": "CCNC(=O)c1ccc(-c2ccc3ncnc(N4CCOCC4)c3c2)o1", "Potency": "inactive"}
{"compound": "CC(C)[C@@H](C)/C=C/[C@@H](C)[C@H]1CC[C@H]2C3=CC=C4C[C@@H](O)CC[C@]4(C)C3=CC[C@]12C", "Potency": "inactive"}
{"compound": "COc1ccc2nc(-c3ccc(OC)c(OC)c3)sc2c1", "Potency": "inactive"}
{"compound": "CCCn1c(C)nc2c(NCCCCN(C)C)nc(C)nc21", "Potency": "inactive"}
{"compound": "COc1cccc(NC(=O)c2cc(-c3ccc(C)c(C)c3)nc3ccccc23)c1", "Potency": "inactive"}
{"compound": "O=C(Nc1ccc(-n2ccnc2)c(F)c1)Nc1nnc(-c2ccncc2)s1", "Potency": "inactive"}
{"compound": "N#Cc1cccc(S(=O)(=O)Nc2cnccc2C(=O)Nc2nc(-c3ccccc3)cs2)c1", "Potency": "inactive"}
{"compound": "O=C(O)c1ccc(O)c2ncc(-c3n[nH]nc3-c3ccccc3)cc12", "Potency": "inactive"}
{"compound": "N#CN1CCC(NS(=O)(=O)c2ccc(F)cc2)C1", "note": "(stereo not given)", "Potency": "inactive"}
{"compound": "COc1ccc(CNc2nc(-c3ccccc3C(F)(F)F)nc3ccccc23)cc1", "Potency": "inactive"}
{"compound": "O=C1CCc2cc(S(=O)(=O)Nc3ccc(F)cc3)ccc2N1", "Potency": "inactive"}
{"compound": "Cc1ccc(NC(=O)CN2C(=O)N/C(=C\\c3cccn3-c3ccc(C(=O)NOCc4ccccc4)cc3)C2=O)cc1", "Potency": "inactive"}
{"compound": "Fc1ccc(-c2ccc(CNc3nc(-c4ccccc4C(F)(F)F)nc4ccccc34)cc2)cc1C(F)(F)F", "Potency": "inactive"}
{"molecular_target": "Retinaldehyde dehydrogenase 3 (Homo sapiens) (UniProt P47895)", "test": "qHTS for Inhibitors of the Aldehyde Dehydrogenase Family (ALDH1A3) Primary screen (AID 2061315)", "settings": "ALDH inhibition qHTS; series mostly up to 56 µM"}
{"compound": "Cn1nnnc1Sc1ncnc2scc(-c3ccccc3Br)c12", "Potency": "inactive"}
{"compound": "Cc1nc(CSc2ncnc3ccc(-c4ccc5c(c4)OCO5)cc23)cs1", "Potency": "inactive"}
{"compound": "O=C(c1ccccc1O)N(Cc1cccs1)Cc1cccs1", "Potency": "inactive"}
{"compound": "N#Cc1nc(-c2cccc3ccccc23)oc1NC1CNC1", "Potency": "inactive"}
{"compound": "COc1ccccc1OCCN1CC(COc2cccc3[nH]c4ccccc4c23)OCC1=O", "note": "(stereo not given)", "Potency": "inactive"}
{"compound": "FC(F)(F)c1cccc(N2CCN(C(=S)Nc3ccccn3)CC2)c1", "Potency": "inactive"}
{"compound": "Cc1ccc(NC(=O)c2cnn3c(C)cc(C)nc23)cc1", "Potency": "inactive"}
{"compound": "CC1(C)CCC(C)(C)c2cc([S+](=O)([O-])N3CCN([S+](=O)([O-])c4c(F)cccc4F)CC3)ccc21", "Potency": "inactive"}
{"compound": "COc1cc(-c2ccc3ncnc(NCc4ccc(C)o4)c3c2)cc(OC)c1OC", "Potency": "inactive"}
{"compound": "O=C1CCc2cc(S(=O)(=O)Nc3ccccc3Cl)ccc2N1", "Potency": "inactive"}
{"compound": "O=C(Nc1nnc(-c2ccco2)o1)c1ccc(Cl)cc1", "Potency": "inactive"}
{"compound": "Cc1cnc(-c2ccccc2C(C)C)nc1NCc1ccc(-c2cccnc2)cc1", "Potency": "inactive"}
{"compound": "O=c1[nH]c(CCl)nc2sc3c(c12)CCC3", "Potency": "inactive"}
{"compound": "Cc1ccc(S(=O)(=O)Nc2cccc3ccc(C)nc23)cc1", "Potency": "inactive"}
{"compound": "COC(=O)c1cc2c(s1)c1cnn(Cc3ccccc3F)c(=O)c1n2C", "Potency": "inactive"}
{"compound": "Cc1noc(C)c1-c1ccc2ncnc(NCc3ccccc3F)c2c1", "Potency": "inactive"}
{"compound": "Cc1cc(NS(=O)(=O)Cc2ccc(NC(=O)Cc3ccc(Cl)c(Cl)c3)cc2)no1", "Potency": "inactive"}
{"compound": "CC1=C(C(=O)N(C)C)C(c2ccccc2Br)N=C(Nc2nc3ccccc3o2)N1", "note": "(stereo not given)", "Potency": "inactive"}
{"compound": "Cc1cc2c(s1)c1cnn(Cc3ccc(F)c(C)c3)c(=O)c1n2C", "Potency": "inactive"}
{"compound": "O=C1CCCC2=C1C(c1[nH]ncc1Cl)N=C(c1nc3ccccc3o1)N2", "note": "(stereo not given)", "Potency": "inactive"}
{"compound": "O=[S+]([O-])(Nc1ccc(-c2nc3ccccc3[nH]2)cc1)c1ccc2c(c1)CCO2", "Potency": "inactive"}
{"compound": "CC(=O)Nc1oc(-c2cccc3ccccc23)nc1C#N", "Potency": "inactive"}
{"compound": "Cc1cccc(NC(=O)CN2CCC(c3ccccn3)CC2)c1", "Potency": "inactive"}
{"compound": "Cc1ccc(NS(=O)(=O)c2cc3c(cc2/C=C/c2ccccc2)NC(=O)CO3)cc1C", "Potency": "inactive"}
{"compound": "Cc1ccccc1N(C)C1=N[S+](=O)([O-])c2ccccc21", "Potency": "inactive"}
{"compound": "Cc1cc(C)nc(NC(=S)N2CCN(c3ccc(C(F)(F)F)cc3Cl)CC2)c1", "Potency": "inactive"}
{"compound": "NC(=O)c1ccccc1C[C@H](C(=O)O)N1C(=O)c2ccc(C(=O)O)cc2C1=O", "Potency": "inactive"}
{"compound": "CCNC(=O)c1ccc(-c2ccc3ncnc(N4CCOCC4)c3c2)o1", "Potency": "inactive"}
{"compound": "CC(C)[C@@H](C)/C=C/[C@@H](C)[C@H]1CC[C@H]2C3=CC=C4C[C@@H](O)CC[C@]4(C)C3=CC[C@]12C", "Potency": "inactive"}
{"compound": "COc1ccc2nc(-c3ccc(OC)c(OC)c3)sc2c1", "Potency": "inactive"}
{"compound": "CCCn1c(C)nc2c(NCCCCN(C)C)nc(C)nc21", "Potency": "inactive"}
{"compound": "COc1cccc(NC(=O)c2cc(-c3ccc(C)c(C)c3)nc3ccccc23)c1", "Potency": "inactive"}
{"compound": "O=C(Nc1ccc(-n2ccnc2)c(F)c1)Nc1nnc(-c2ccncc2)s1", "Potency": "inactive"}
{"compound": "N#Cc1cccc(S(=O)(=O)Nc2cnccc2C(=O)Nc2nc(-c3ccccc3)cs2)c1", "Potency": "inactive"}
{"compound": "O=C(O)c1ccc(O)c2ncc(-c3n[nH]nc3-c3ccccc3)cc12", "Potency": "inactive"}
{"compound": "N#CN1CCC(NS(=O)(=O)c2ccc(F)cc2)C1", "note": "(stereo not given)", "Potency": "inactive"}
{"compound": "COc1ccc(CNc2nc(-c3ccccc3C(F)(F)F)nc3ccccc23)cc1", "Potency": "inactive"}
{"compound": "O=C1CCc2cc(S(=O)(=O)Nc3ccc(F)cc3)ccc2N1", "Potency": "inactive"}
{"compound": "Cc1ccc(NC(=O)CN2C(=O)N/C(=C\\c3cccn3-c3ccc(C(=O)NOCc4ccccc4)cc3)C2=O)cc1", "Potency": "inactive"}
{"compound": "Fc1ccc(-c2ccc(CNc3nc(-c4ccccc4C(F)(F)F)nc4ccccc34)cc2)cc1C(F)(F)F", "Potency": "inactive"}
